In article PMC7862700, “An all-to-all approach to the identification of sequence-specific readers for epigenetic DNA modifications on cytosine”:

Assays:
Experiment in all cases: DAPPL (digital affinity profiling via proximity ligation, sequencing); 10 mM Tris-HCl pH 7.5, 50 mM NaCl, 1 mM DTT, 4% glycerol, room temperature, 30 min; GST-TFs on glutathione beads, 16-mer random dsDNA library, 0.1% formaldehyde crosslink after washing; high values mean tight binding
FEV = target: T1, FEV (Homo sapiens, UniProt Q99581 1-238); conditions: protein: recombinant; tags: N-terminal GST; dsDNA, one strand shown
T1 sequence: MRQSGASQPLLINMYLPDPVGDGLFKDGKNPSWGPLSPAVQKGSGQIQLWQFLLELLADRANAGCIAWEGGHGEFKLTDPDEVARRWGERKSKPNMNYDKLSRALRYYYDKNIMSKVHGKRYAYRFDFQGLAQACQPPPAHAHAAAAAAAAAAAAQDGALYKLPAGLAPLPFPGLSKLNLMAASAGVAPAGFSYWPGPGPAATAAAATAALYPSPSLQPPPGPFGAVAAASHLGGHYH
Outline: (§1)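 Each value of binding signal is a hexamer's read frequency for a factor divided by the same hexamer's frequency in the tag-only sample. Barcoded, bead-captured GST fusions of human transcription factors made in yeast were pooled with that sample and incubated with 200 nmole of a random double-stranded 16-mer DNA library in Tris/NaCl/DTT/glycerol buffer at room temperature for 30 min. Washing, 0.1% formaldehyde crosslinking, proximity ligation, PCR and Illumina NextSeq500 sequencing followed.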

ETV5 = ETV5 (Homo sapiens, UniProt P41161 1-510); conditions: protein: recombinant; tags: N-terminal GST; dsDNA, one strand shown
ETV5, sequence (P41161 whole entry): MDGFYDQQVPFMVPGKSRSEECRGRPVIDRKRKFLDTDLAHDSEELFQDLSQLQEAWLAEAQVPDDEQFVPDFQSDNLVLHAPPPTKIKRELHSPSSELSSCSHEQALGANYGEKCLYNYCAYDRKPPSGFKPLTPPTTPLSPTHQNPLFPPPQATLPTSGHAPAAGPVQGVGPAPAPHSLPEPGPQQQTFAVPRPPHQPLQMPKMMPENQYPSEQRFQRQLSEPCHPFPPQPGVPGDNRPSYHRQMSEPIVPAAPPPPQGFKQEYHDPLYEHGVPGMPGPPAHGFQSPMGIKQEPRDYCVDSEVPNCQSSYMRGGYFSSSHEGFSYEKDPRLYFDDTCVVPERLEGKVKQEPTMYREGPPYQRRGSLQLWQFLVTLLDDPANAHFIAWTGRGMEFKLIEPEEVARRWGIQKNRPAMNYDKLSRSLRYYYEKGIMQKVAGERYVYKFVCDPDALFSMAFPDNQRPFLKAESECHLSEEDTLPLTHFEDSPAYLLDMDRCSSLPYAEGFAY
Outline: as §1

HSF1 = HSF1 (Homo sapiens, UniProt Q00613 1-529); conditions: protein: recombinant; tags: N-terminal GST; chain copies: 3; dsDNA, one strand shown
HSF1, sequence (Q00613 whole entry): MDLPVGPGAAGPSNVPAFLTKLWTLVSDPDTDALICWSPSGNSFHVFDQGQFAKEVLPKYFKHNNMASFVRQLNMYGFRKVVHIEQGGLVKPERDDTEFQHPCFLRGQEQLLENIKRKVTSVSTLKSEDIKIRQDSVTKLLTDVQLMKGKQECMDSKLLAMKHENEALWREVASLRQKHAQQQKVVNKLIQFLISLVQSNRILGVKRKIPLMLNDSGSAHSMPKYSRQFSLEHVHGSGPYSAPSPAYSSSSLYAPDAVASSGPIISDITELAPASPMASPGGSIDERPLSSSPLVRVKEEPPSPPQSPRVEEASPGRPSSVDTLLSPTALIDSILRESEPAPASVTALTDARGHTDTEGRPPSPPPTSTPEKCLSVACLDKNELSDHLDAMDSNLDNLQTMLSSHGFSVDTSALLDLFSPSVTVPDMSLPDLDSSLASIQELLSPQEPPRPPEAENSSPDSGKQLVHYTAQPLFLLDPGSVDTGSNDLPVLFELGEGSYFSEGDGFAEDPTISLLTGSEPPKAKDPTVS
Outline: as §1

SPIC = target: T2, SPIC (Homo sapiens, UniProt Q8N5J4 1-248); conditions: protein: recombinant; tags: N-terminal GST; dsDNA, one strand shown
T2 sequence: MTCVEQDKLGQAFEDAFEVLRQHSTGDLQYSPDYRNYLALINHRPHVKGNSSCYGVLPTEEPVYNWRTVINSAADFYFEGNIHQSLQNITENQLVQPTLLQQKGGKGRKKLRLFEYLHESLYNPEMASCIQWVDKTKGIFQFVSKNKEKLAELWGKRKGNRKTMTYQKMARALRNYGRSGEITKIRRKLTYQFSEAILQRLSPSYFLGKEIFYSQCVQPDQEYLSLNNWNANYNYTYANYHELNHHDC
Outline: as §1

ELF4 = ELF4 (Homo sapiens, UniProt Q99607 1-663); conditions: protein: recombinant; tags: N-terminal GST; dsDNA, one strand shown
ELF4, sequence (Q99607 whole entry): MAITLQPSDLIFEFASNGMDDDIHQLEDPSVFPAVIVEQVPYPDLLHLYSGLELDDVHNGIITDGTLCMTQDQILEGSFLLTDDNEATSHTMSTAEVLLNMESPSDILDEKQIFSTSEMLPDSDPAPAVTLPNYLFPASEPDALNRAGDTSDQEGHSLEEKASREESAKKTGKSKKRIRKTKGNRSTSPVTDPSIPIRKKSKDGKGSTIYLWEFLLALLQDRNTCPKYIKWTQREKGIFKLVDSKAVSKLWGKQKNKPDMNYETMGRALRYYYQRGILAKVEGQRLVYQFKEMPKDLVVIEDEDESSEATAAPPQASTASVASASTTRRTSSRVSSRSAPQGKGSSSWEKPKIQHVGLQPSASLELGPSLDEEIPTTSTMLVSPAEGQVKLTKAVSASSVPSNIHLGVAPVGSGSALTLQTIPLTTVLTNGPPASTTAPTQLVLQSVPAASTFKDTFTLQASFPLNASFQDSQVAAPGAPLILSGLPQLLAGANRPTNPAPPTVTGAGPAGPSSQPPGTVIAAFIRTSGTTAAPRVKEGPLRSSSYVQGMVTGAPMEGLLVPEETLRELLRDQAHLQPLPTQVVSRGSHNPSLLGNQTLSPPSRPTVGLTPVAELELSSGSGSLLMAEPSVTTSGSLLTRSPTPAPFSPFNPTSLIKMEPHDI
Outline: as §1

ELK4 = target: T3, ELK4 (Homo sapiens, UniProt P28324-2 1-405); conditions: protein: recombinant; tags: N-terminal GST; dsDNA, one strand shown
T3 sequence: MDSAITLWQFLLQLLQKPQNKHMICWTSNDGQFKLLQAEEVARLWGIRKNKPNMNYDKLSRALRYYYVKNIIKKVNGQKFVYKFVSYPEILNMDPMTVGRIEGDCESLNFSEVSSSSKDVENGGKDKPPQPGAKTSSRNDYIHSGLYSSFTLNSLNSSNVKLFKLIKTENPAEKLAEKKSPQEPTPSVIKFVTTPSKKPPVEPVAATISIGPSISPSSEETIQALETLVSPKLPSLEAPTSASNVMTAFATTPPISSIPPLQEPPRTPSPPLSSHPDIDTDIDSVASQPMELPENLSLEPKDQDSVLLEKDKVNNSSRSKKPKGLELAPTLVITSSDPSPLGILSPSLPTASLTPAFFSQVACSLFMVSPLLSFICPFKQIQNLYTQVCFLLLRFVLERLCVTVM
Outline: as §1

ETV2 = target: T4, ETV2 (Homo sapiens, UniProt O00321 1-342); conditions: protein: recombinant; tags: N-terminal GST; dsDNA, one strand shown
T4 sequence: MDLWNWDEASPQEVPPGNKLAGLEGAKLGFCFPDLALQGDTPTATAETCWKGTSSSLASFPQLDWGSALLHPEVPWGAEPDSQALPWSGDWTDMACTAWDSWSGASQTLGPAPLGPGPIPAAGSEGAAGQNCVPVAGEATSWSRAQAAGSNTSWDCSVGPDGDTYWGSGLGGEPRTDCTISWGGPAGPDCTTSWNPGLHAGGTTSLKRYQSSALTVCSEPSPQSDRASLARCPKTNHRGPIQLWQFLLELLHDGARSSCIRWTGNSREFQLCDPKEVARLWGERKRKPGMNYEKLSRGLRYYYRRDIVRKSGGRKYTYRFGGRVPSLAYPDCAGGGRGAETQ
Outline: as §1

ELF3 = target: T5, ELF3 (Homo sapiens, UniProt P78545 1-371); conditions: protein: recombinant; tags: N-terminal GST; dsDNA, one strand shown
T5 sequence: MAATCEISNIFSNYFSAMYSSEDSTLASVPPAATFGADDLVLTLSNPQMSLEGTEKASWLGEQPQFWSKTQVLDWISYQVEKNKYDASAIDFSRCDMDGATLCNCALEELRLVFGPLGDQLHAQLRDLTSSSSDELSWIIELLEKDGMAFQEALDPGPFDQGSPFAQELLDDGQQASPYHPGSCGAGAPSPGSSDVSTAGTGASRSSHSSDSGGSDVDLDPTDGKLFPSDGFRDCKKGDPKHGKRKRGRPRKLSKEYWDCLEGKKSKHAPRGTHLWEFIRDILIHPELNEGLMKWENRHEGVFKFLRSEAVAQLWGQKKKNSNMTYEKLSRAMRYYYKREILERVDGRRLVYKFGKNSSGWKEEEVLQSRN
Outline: as §1

CRX = CRX (Homo sapiens, UniProt O43186 1-299); conditions: protein: recombinant; tags: N-terminal GST; dsDNA, one strand shown
CRX, sequence (O43186 whole entry): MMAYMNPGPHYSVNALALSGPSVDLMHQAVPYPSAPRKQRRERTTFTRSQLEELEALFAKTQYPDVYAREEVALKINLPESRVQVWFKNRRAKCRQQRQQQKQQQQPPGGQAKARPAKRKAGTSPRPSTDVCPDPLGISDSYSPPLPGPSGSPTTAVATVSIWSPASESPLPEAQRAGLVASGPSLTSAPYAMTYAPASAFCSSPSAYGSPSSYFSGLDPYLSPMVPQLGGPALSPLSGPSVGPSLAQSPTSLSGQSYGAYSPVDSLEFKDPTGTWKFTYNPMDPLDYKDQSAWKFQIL
Outline: as §1

ETV1 = ETV1 (Homo sapiens, UniProt P50549 1-477); conditions: protein: recombinant; tags: N-terminal GST; dsDNA, one strand shown
ETV1, sequence (P50549 whole entry): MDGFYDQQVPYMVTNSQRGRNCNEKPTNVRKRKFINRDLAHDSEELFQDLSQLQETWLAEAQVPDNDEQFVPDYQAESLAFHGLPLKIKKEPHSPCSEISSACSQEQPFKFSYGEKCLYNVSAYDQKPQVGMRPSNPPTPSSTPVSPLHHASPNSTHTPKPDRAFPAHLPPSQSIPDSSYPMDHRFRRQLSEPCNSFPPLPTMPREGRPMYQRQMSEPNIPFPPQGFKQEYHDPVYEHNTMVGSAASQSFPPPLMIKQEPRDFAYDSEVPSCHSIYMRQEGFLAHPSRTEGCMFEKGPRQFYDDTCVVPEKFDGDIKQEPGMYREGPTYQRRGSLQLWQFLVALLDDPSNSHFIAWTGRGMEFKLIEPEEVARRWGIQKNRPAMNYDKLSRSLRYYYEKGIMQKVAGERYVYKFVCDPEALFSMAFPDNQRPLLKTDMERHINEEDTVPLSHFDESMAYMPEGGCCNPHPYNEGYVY
Outline: as §1

ERF = target: T6, ERF (Homo sapiens, UniProt P50548 1-548); conditions: protein: recombinant; tags: N-terminal GST; dsDNA, one strand shown
T6 sequence: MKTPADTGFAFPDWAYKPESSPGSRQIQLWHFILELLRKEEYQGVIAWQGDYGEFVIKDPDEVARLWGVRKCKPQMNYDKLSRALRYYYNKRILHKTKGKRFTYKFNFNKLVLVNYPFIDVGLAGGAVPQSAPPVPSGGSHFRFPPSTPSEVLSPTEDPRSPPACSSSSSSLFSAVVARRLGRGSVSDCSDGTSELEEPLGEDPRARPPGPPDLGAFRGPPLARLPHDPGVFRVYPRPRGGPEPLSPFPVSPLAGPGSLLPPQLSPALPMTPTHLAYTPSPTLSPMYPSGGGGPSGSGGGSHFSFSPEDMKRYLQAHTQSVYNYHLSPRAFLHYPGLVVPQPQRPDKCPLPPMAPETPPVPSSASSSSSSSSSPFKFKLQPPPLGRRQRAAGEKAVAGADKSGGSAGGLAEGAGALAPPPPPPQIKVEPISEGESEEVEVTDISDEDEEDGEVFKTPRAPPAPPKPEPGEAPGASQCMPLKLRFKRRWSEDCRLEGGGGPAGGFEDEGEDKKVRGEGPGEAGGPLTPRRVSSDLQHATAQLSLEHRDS
Outline: as §1

ETV3L = target: T7, ETV3L (Homo sapiens, UniProt Q6ZN32 1-361); conditions: protein: recombinant; tags: N-terminal GST; dsDNA, one strand shown
T7 sequence: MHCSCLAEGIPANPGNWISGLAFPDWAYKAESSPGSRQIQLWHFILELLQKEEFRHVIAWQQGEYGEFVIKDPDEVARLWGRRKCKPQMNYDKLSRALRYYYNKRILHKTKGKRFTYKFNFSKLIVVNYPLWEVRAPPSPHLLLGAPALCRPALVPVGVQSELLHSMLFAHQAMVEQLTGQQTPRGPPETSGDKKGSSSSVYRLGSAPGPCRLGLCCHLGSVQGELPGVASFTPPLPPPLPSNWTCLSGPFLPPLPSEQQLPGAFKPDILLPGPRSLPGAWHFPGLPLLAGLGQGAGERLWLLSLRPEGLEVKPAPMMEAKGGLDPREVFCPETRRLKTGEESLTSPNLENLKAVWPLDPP
Outline: as §1

ETS2 = target: T8, ETS2 (Homo sapiens, UniProt P15036 1-469); conditions: protein: recombinant; tags: N-terminal GST; dsDNA, one strand shown
T8 sequence: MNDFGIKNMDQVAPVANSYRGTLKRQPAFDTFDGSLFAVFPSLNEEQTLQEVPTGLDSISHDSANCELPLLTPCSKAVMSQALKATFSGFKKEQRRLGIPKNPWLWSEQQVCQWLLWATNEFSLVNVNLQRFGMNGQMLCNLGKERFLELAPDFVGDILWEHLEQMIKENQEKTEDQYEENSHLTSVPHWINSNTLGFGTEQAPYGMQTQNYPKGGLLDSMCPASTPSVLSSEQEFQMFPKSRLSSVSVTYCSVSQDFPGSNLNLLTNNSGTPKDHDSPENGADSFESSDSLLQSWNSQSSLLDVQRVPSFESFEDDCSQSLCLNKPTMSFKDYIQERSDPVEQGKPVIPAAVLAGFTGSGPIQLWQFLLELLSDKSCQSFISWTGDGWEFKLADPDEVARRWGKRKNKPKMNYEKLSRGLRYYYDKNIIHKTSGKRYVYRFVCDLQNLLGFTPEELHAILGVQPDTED
Outline: as §1

SPDEF = target: T9, SPDEF (Homo sapiens, UniProt O95238 1-335); conditions: protein: recombinant; tags: N-terminal GST; dsDNA, one strand shown
T9 sequence: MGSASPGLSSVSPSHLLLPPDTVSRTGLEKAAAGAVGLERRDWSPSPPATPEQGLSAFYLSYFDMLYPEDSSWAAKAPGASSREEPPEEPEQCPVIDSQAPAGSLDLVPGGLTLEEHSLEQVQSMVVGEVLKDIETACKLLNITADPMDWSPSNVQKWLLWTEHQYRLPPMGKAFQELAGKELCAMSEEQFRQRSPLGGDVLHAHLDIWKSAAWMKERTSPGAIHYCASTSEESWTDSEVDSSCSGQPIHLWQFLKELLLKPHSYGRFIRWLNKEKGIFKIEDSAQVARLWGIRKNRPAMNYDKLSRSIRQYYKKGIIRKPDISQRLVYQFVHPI
Outline: as §1

ETV7 = target: T10, ETV7 (Homo sapiens, UniProt Q9Y603 1-341); conditions: protein: recombinant; tags: N-terminal GST; dsDNA, one strand shown
T10 sequence: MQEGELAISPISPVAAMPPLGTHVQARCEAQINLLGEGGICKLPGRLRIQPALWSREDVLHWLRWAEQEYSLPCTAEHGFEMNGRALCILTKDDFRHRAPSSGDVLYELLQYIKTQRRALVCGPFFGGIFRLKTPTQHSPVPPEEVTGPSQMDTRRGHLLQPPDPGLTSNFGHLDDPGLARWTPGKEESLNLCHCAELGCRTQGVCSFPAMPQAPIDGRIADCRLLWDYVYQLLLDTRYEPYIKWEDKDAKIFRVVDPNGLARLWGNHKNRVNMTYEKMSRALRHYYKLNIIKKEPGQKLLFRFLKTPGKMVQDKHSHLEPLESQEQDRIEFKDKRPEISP
Outline: as §1

ELF5 = target: T11, ELF5 (Homo sapiens, UniProt Q9UKW6-2 1-255); conditions: protein: recombinant; tags: N-terminal GST; dsDNA, one strand shown
T11 sequence: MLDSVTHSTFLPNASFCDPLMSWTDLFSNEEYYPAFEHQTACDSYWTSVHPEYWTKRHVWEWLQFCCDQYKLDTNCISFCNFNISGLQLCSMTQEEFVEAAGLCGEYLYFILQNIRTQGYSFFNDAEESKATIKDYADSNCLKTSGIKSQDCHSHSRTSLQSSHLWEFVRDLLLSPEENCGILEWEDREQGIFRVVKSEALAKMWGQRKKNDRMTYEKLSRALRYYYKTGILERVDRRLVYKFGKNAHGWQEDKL
Outline: as §1

ETV3 = target: T12, ETV3 (Homo sapiens, UniProt P41162-2 1-143); conditions: protein: recombinant; tags: N-terminal GST; dsDNA, one strand shown
T12 sequence: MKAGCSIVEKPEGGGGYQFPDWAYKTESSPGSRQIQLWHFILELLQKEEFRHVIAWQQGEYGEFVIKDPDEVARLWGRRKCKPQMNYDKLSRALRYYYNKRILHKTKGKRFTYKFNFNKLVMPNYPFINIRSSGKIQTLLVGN
Outline: as §1

ETV6 = ETV6 (Homo sapiens, UniProt P41212 1-452); conditions: protein: recombinant; tags: N-terminal GST; dsDNA, one strand shown
ETV6, sequence (P41212 whole entry): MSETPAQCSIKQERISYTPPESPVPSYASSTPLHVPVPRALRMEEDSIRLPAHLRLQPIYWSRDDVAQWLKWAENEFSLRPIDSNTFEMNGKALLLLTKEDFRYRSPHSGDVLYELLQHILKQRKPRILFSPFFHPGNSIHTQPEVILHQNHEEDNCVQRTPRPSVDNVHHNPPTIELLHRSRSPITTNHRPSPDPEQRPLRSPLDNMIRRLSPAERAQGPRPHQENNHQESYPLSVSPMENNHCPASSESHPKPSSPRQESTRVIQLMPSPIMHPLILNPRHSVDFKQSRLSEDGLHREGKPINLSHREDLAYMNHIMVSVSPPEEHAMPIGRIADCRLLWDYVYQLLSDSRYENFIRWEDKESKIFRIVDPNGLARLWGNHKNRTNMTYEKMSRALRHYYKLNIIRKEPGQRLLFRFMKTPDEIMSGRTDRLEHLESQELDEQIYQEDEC
Outline: as §1

Sequence	binding signal (FEV)	binding signal (ETV5)	binding signal (HSF1)	binding signal (SPIC)	binding signal (ELF4)	binding signal (ELK4)	binding signal (ETV2)	binding signal (ELF3)	binding signal (CRX)	binding signal (ETV1)	binding signal (ERF)	binding signal (ETV3L)	binding signal (ETS2)	binding signal (SPDEF)	binding signal (ETV7)	binding signal (ELF5)	binding signal (ETV3)	binding signal (ETV6)
ACGTCT	1.13 fold enrichment (6-mer frequency, TF over GST control)	1.12 fold enrichment (6-mer frequency, TF over GST control)	1.21 fold enrichment (6-mer frequency, TF over GST control)	1.17 fold enrichment (6-mer frequency, TF over GST control)	1.28 fold enrichment (6-mer frequency, TF over GST control)	1.12 fold enrichment (6-mer frequency, TF over GST control)	1.18 fold enrichment (6-mer frequency, TF over GST control)	1 fold enrichment (6-mer frequency, TF over GST control)	1.09 fold enrichment (6-mer frequency, TF over GST control)	1.14 fold enrichment (6-mer frequency, TF over GST control)	1.12 fold enrichment (6-mer frequency, TF over GST control)	1.29 fold enrichment (6-mer frequency, TF over GST control)	1.26 fold enrichment (6-mer frequency, TF over GST control)	1.12 fold enrichment (6-mer frequency, TF over GST control)	1.29 fold enrichment (6-mer frequency, TF over GST control)	1.09 fold enrichment (6-mer frequency, TF over GST control)	1.17 fold enrichment (6-mer frequency, TF over GST control)	1.19 fold enrichment (6-mer frequency, TF over GST control)
CTTCGT	1.33 fold enrichment (6-mer frequency, TF over GST control)	1.33 fold enrichment (6-mer frequency, TF over GST control)	1.31 fold enrichment (6-mer frequency, TF over GST control)	1.4 fold enrichment (6-mer frequency, TF over GST control)	1.29 fold enrichment (6-mer frequency, TF over GST control)	1.39 fold enrichment (6-mer frequency, TF over GST control)	1.41 fold enrichment (6-mer frequency, TF over GST control)	1.41 fold enrichment (6-mer frequency, TF over GST control)	1.22 fold enrichment (6-mer frequency, TF over GST control)	1.32 fold enrichment (6-mer frequency, TF over GST control)	1.4 fold enrichment (6-mer frequency, TF over GST control)	1.32 fold enrichment (6-mer frequency, TF over GST control)	1.34 fold enrichment (6-mer frequency, TF over GST control)	1.25 fold enrichment (6-mer frequency, TF over GST control)	1.4 fold enrichment (6-mer frequency, TF over GST control)	1.3 fold enrichment (6-mer frequency, TF over GST control)	1.31 fold enrichment (6-mer frequency, TF over GST control)	1.31 fold enrichment (6-mer frequency, TF over GST control)
